About 5,700 (7.6%) of roughly 75,000 compounds were called active. A call without a number means that no potency is given here. Not shown: some 7% with an inconclusive outcome. This is one part of a sample in which actives are shown more often than they occur. A number with no mark means an inactive call. Calls come from the whole dose curve; as a rule, active = well fitted inhibition curve with a large enough effect; inconclusive = small, poorly fitted or top-dose-only effect; inactive = no such curve, though single readings can be large or run the other way.
Molecular target: 3-hydroxyacyl-CoA dehydrogenase type-2 (Homo sapiens) (UniProt Q99714)
Test: qHTS Assay for Inhibitors of HSD17B4, hydroxysteroid (17-beta) dehydrogenase 4;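 note: the protocol describes HADH2 (HSD17B10) and not the HSD17B4 of the title; nearly all actives have a fitted effect of over 70% in size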
Conditions: recombinant HSD17B10, NADH fluorescence kinetic; series mostly up to 57.1 µM
Procedure, shortened: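 His-tagged E. coli-expressed HADH2 at 20 nM in 100 mM Tris-HCl pH 9.0 with 0.01 % Tween-20, preincubated 15 min with compound at room temperature. Reaction with 1 mM NAD+ and 90 uM beta-hydroxybutyryl coenzyme A; NADH fluorescence (360/450 nm) read kinetically over 4 min, last minus first point.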
Potency is the fitted concentration of half-maximal effect.

Compound | Potency | activity change, negative = inhibition
CC(=O)N1CCC(C(=O)Nc2nc(-c3ccccc3)ns2)CC1 | 10 µM (active) | 
CCOc1ccc2[nH]c(=O)c(CN(CCCO)C(C)=O)cc2c1 | 31.6 µM (active) | 
CN(C)CCOC(=O)C(c1ccccc1)C1(O)CCCC1 (configuration not stated) | inactive | 
O=C(Nc1ccc2c(c1)OCCO2)C1CCCN(c2ncccn2)C1 (configuration not stated) | inactive | 
O=C(c1ccc(F)cc1)C1CCN(CCCCc2ccccc2)CC1 | inactive | 
Fc1ccc2nc(N3CCCCC3)sc2c1 | inactive | 
CCn1cc(C(=O)NCc2ccc3c(c2)OCO3)c2cc(OC)c(OC)cc2c1=O | inactive | 
COCCn1c(=O)c(-c2cc(F)cc(F)c2)nc2cnc(N3CCNCC3)nc21 | 25.1 µM (active) | 
CC[C@H](c1ccccc1)c1cc(C(C)(C)C)cc(C(C)(C)C)c1O |  | -3.63% [at 11.4 µM]
Cc1nc(NC(=O)C23CCC(C)(C(=O)O2)C3(C)C)sc1C (configuration not stated) | inactive | 
COC(=O)[C@@H]1C[C@@]2(O)[C@H](O)[C@H](O)[C@H](O)C[C@H]2N1Cc1ccc(C)s1 | inactive | 
CCOc1ccc(N2C(=O)CC(N(O)c3ccccc3)C2=O)cc1 (configuration not stated) | inactive | 
CC1(C)OC(C(O)(c2ccccc2)c2ccccc2)C(C(O)(c2ccccc2)c2ccccc2)O1 (configuration not stated) |  | 1.95% [at 11.4 µM]
CCOC(=O)c1cnc2sccn2c1=O | 25.1 µM (active) | 
CN1CCc2c(sc3c2c(NCc2ccco2)nc2nnnn23)C1 | 31.6 µM (active) | 
CC(=O)c1cccc(NC(=O)c2ccncc2)c1 | inactive | 
COC(=O)c1cn(-c2ccccc2)nc1-c1cccnc1 | inactive | 
CCCCOC(=O)c1ccc(N2C(=O)CC(N3CCN(C/C=C/c4ccccc4)CC3)C2=O)cc1 (configuration not stated) | inactive | 
Cc1ccc(S(=O)(=O)C(C#N)c2nc3ccccc3nc2N2CCCC2)cc1C (configuration not stated) | 31.6 µM (active) | 
Cc1cc(C)c2cc(CN(Cc3cccs3)Cc3nnnn3CC3CCCO3)c(=O)[nH]c2c1 (configuration not stated) | inactive | 
CC[C@]1(C)CC(=O)NC1=O | inactive | 
CCN(Cc1nc2ccccc2c(=O)[nH]1)Cc1cc(=O)oc2cc(C)c(C)cc12 | inactive | 
CCc1ccc(N2CC(C(=O)NC3=NCCS3)CC2=O)cc1 (configuration not stated) | inactive | 

Compound | Potency | activity change, negative = inhibition
COC1[C@H](OC(N)=O)C(O)[C@H](Oc2ccc3c(O)c(NC(=O)c4ccc(O)c(CC=C(C)C)c4)c(=O)oc3c2C)OC1(C)C (some centres not stated) | inactive | 
CCNC(=O)N1CCNC(=O)C1CC(=O)Nc1ccc(C(=O)OCC)cc1 (configuration not stated) | inactive | 
COc1ccccc1N1CCN(CCN2C(=O)c3ccccc3C(C)(C)C2=O)CC1 | inactive | 
O=C(Nc1cccc(NC(=O)N2CCN(c3ccccc3)CC2)c1)N1CCN(c2ccccc2)CC1 | inactive | 
COC(=O)c1ccccc1NC(=O)c1cncc(Br)c1 | inactive | 
Cc1cc(C)cc(C#CC2C=CC(Oc3ccc(C4CCCC4)cc3)C(CO)O2)c1 (configuration not stated) |  | 4.3% [at 11.4 µM]
Cc1ccc(OCc2nc(C#N)c(N3CCCC3)o2)cc1 | inactive | 
Cn1c(C(=O)NCCCN2CCCCC2)cc2sccc21 | inactive | 
CC1OC(OCC2OC(Oc3c(-c4ccc(O)c(O)c4)oc4cc(O)cc(O)c4c3=O)C(O)C(O)C2O)[C@@H](O)C(O)C1O (some centres not stated) | inactive | 
Cc1nc2nc(COc3ccccc3)[nH]n2c(=O)c1Cc1ccccc1 | inactive | 
CCc1ccc(N(CC)c2ncnc3nc[nH]c23)cc1 | inactive | 
Cn1c(=O)c2c(nc(NCCc3ccccc3)n2Cc2ccccc2)n(C)c1=O | 31.6 µM (active) | 
CCCCc1cc(=O)oc2cc(C)cc(OCc3nn[nH]n3)c12 | 31.6 µM (active) | 
CCn1c(=N)c(C(=O)NCCCOC)cc2c(=O)n3cccc(C)c3nc21 | 31.6 µM (active) | 
Cc1c(C(=O)CN2CCOCC2)[nH]c2ccccc12 | inactive | 
Cc1ccnc(-n2sc3ccccc3c2=O)n1 | 3.16 µM (active) | 
CCCCOc1ccc(NC(=O)CSCC(=O)OCC)cc1 | inactive | 
COc1ccc(-c2cc(C(F)(F)F)n3nc(C(=O)N4CCOCC4)c(Cl)c3n2)cc1 | inactive | 
CCS(=O)(=O)N(C)[C@@H]1c2cc(C#N)ccc2OC(C)(C)[C@H]1O | inactive | 
CCCC[C@@H]1C[C@H]1C(NC(=O)c1ccco1)c1ccc(C(=O)OC)cc1 (some centres not stated) | inactive | 
COc1ccc(C(=O)OCC(=O)c2ccc(C)c(S(=O)(=O)N3CCOCC3)c2)cc1OC | inactive | 
COc1ccc(-c2noc(COc3ccc(Cl)c(C)c3)n2)cc1 | inactive | 
Cc1ccc(NC(=O)CCNS(=O)(=O)c2ccc3c(c2)oc(=O)n3C)cc1C | inactive | 

Compound | Potency | activity change, negative = inhibition
CN1C(=O)c2ccc(NC(=O)C3CCCCC3)cc2C1=O | 25.1 µM (active) | 
CC(=O)Nc1ccc(S(=O)(=O)N2CCCC2C(=O)O)cc1 (configuration not stated) | inactive | 
CCOC(=O)CSC1=C(C#N)C(c2ccco2)C(C(=O)OCc2ccccc2)=C(C)N1 (configuration not stated) | inactive | 
COC(C)(C)[C@]12CC(O)(C(C)C)ON1[C@H]1CCCCC1N2O (some centres not stated) | inactive | 
O=C(O)c1ccc(NC(=O)C2CCCCC2)cc1 | inactive | 
COC(=O)[C@H](C(C)C)n1c(C)c(C(C)=O)c(C(C)=O)c1C | inactive | 
O=C(O)C1=CCCN(CCON=C(c2ccccc2)c2ccccc2)C1 | inactive | 
Nc1nc2c(nc(Cl)n2C2OC(CO)C(O)C2O)c(=O)[nH]1 (configuration not stated) | inactive | 
COCCCNC(=O)c1ccc(CNS(=O)(=O)c2ccc(NC(C)=O)cc2)cc1 | inactive | 
COc1ccccc1-c1cc(NCc2cccs2)ncn1 | inactive | 
CCN(CC)C(=O)c1sc(NC(=O)c2ccco2)c(C#N)c1C | inactive | 
Cc1ccc(NC(=O)C2CCCN(S(=O)(=O)c3c(C)noc3C)C2)c(C)c1 (configuration not stated) | inactive | 
CCn1c(NCCc2ccc(OC)c(OC)c2)nc2c1c(=O)n(C)c(=O)n2C | inactive | 
CSc1ccc(Cl)c(C(=O)OCC(=O)N2CC(C)OC(C)C2)c1 (configuration not stated) | inactive | 
Cc1noc(C)c1-c1nc(Nc2ccccc2)c2ccccc2n1 | 20 µM (active) | 
CCC1(C)Cc2c(sc3nc4n(c(=O)c23)CCCS4)CO1 (configuration not stated) | 31.6 µM (active) | 
O=C(Nc1ccccc1N1CCCCC1)c1cccc(F)c1 | inactive | 
O=C(NCc1ccco1)c1cccn2c(=O)c3cc(Br)ccc3nc12 | 25.1 µM (active) | 
COc1ccc(CCNC(=O)C2CCN(c3nn4c(=O)cc(C)nc4s3)CC2)cc1OC | inactive | 
O=C(NC1CCCC1)c1ccc(Br)s1 | inactive | 
CCOc1cccc(=O)c2c(C)n(CC3CCCO3)c(C)c12 (configuration not stated) | inactive | 

— PubChem BioAssay AID893 (National Center for Advancing Translational Sciences (NCATS), 2007)
